Measured values as given in PubChem BioAssay AID624330 (Southern Research Specialized Biocontainment Screening …, 2012).
Values joined by “and” are separate entries in the source; they are usually repeats but may differ in a detail not shown here. Identical values can stand only once. In all, about 340,000 compounds went through this assay and about 2,100 (0.62%) were called active.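 The calls were made as follows: active = first-screen hits whose inhibition reached a set limit at any dose in the follow-up dose series; inconclusive = inhibition above the set first-screen limit but never retested; inactive = the rest.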 A selection follows. Entries with a potency or affinity are not part of this list.

These compounds were tested against Rac GTPase-activating protein 1 (Homo sapiens) (UniProt Q9H0H5) (assay: MgcRacGAP GTPase-activating activity inhibitors, confirmation, biochemical, ADP Hunter fluorescence, primary and confirmatory (AID 624330;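 also: fluorescence reports GDP produced by GAP-driven GTP hydrolysis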)). Settings: MgcRacGAP-stimulated Rac1 GTP hydrolysis, at 30 µM, active compounds read high, GST-tagged Rac1 F28L mutant substrate.
Chain of Rac GTPase-activating protein 1 (Homo sapiens) (Q9H0H5 whole entry, looked up): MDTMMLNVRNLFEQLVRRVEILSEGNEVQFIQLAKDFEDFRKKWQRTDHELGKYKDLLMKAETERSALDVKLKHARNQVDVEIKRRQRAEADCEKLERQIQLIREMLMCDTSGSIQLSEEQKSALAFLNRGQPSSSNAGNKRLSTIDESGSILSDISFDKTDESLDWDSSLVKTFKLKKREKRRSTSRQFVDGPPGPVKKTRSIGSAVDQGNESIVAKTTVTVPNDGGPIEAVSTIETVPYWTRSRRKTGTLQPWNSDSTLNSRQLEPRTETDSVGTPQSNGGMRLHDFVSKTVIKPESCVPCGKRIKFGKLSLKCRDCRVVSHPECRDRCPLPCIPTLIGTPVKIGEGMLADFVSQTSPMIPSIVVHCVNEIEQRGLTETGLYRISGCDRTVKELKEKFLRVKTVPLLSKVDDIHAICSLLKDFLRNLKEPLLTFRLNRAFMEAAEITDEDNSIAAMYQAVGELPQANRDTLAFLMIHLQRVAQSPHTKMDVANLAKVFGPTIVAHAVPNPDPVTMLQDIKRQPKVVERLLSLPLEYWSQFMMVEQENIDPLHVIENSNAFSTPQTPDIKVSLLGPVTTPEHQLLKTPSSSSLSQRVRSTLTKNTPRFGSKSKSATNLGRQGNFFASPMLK

inhibition, inactive:
O=C(NCc1ccco1)C1CC(c2cc(C(F)(F)F)cc(C(F)(F)F)c2)=NO1 (centres undefined) 6.53%
COc1cc2c(cc1NC(=O)CN(C)Cc1nc3ccccc3c(=O)[nH]1)oc1ccccc12 5.31%
O=C(Nc1ccc(Cl)cc1Cl)NC1CCN(S(=O)(=O)c2ccc(F)cc2)CC1 9.28%
Cc1ccc(-c2ccc(/C=N/NC(=O)Cc3nnc(N)s3)o2)cc1Cl 7.23%
COc1ccc(S(=O)(=O)N2CCOCC2)cc1NC(=O)c1cc(C)oc1C 6.98%
O=C(Cn1sc2ccccc2c1=O)Nc1ccc(Cl)cc1 31.2%
O=C(Cn1sc2ccccc2c1=O)Nc1ccc(Br)cc1 31.7%
CCn1c(=O)n(CC(=O)Nc2ccc(F)cc2)c(=O)c2ccccc21 12.4%
O=C(Cn1nc(-c2ccccc2)c2ccccc2c1=O)Nc1ccc(F)cc1 5.93%
O=c1c(-c2ccc(Br)cc2)[n+]([O-])c2ccccc2n1OCc1ccccc1 -0.43%
CSc1ccc(Cn2nnc(C(=O)Nc3ccc(C)c(C)c3)c2N)cc1 8.18%
Cn1c(SCC(=O)Nc2cccc(F)c2)nnc1-c1cc2ccccc2o1 7.89%
Nc1ccc(NC(=O)c2cccs2)cc1 24%
CC1=C(C(=O)NCCc2ccc(C)cc2)C2(CCC(C)CC2)OC1=O (centres undefined) 7.59%
O=C(NC1=C(Nc2ccc(Cl)cc2)C(=O)c2ccccc2C1=O)c1ccccc1 6.16%
O=C(Nc1ccccc1Cl)c1ccccc1 6.83%
C/C(=N\NC(=O)C(O)c1ccccc1)c1cccnc1 (centres undefined) 2.12%
O=C(N/N=C/c1ccc(N2CCOCC2)s1)c1ccccc1Cl 25.1%
COc1ccc(C(=O)N/N=C/c2sc(N3CCOCC3)nc2-c2ccccc2)cc1OC 7.1%
O=C(N/N=C/c1ccc(N2CCOCC2)s1)c1ccc(NS(=O)(=O)c2cccs2)cc1 18.4%
COc1ccc(C(=O)N/N=C/c2ccc(N3CCOCC3)o2)cc1OC 14.2%
Nc1ccc(C(=O)N/N=C/c2sc(N3CCOCC3)nc2-c2ccccc2)cc1 12%
O=C(NN=Cc1ccc(N2CCOCC2)s1)c1ccc([N+](=O)[O-])cc1 9.59%
CCCNC(=O)CSC1=N/C(=C/c2ccc(F)cc2)C(=O)N1CC -5.26%
CCC(=O)NC(=S)Nc1ccc(S(=O)(=O)NC(C)C)cc1 -11.4%
O=C(COC(=O)C1CCC1)Nc1cccc(Cl)c1 2.49%
O=C(NC1CCCCC1)C(c1ccncc1)N(C(=O)c1csnn1)c1ccc(F)cc1 (centres undefined) 0.4%
CC1=CCC2C(=O)N(c3ccccc3OC(=O)c3ccccc3F)C(=O)C2C1 (centres undefined) 2.92%
C=CCC1CCC/C(=N\NS(=O)(=O)c2ccc(C)cc2)C1 (centres undefined) -4.06%
Nc1ccn(CCCN2CCN(C(=O)C3CC3)CC2)c(=O)n1 15.1%
COc1cc(C2c3[nH]c4ccccc4c3C[C@H]3C(=O)N(CCO)CC(=O)N23)cc(OC)c1OC (some centres undefined) 8.37%
Cc1c(C(=O)N2CCN(S(=O)(=O)c3ccccc3)CC2)oc2ccccc12 3.82%
O=C(Nc1ccccc1)N1CCc2scc[n+]2-c2ccccc21 16.9%
O=C(NCc1nnc(SCC(=O)N2CCOCC2)o1)c1c(F)cccc1F 7.33%
O=C(NNc1c(Cl)cccc1Cl)c1sccc1Cl 6.69%
COc1ccc(Nc2cccccc2=O)cc1 7.45%
COc1ccc(C(=O)Nc2ccc3ccccc3c2)cc1 3.97%
COc1ccc(Nc2cccc3ccccc23)cc1 31.6%
COc1ccc(NC(C)=O)c(C)c1 -3.51%
O=C(Nc1ccc(S(=O)(=O)Nc2ncccn2)cc1)c1ccccc1 2.75%
CCc1cccc(CC)c1NC(=O)CN1CCN(c2ccccc2)CC1 20.5%
COc1ccccc1NS(=O)(=O)c1ccc(C)c(C(=O)N2CCCC2)c1 -1.95%
COc1ccc(OC)c(CN2CCN(C(=O)c3cc(S(=O)(=O)Nc4ccccc4OC)ccc3C)CC2)c1 -2.48%
COc1cc(C(O)P(=O)(OCCC(C)C)c2ccc(N(C)C)cc2)cc(OC)c1OC (centres undefined) -1.91%
CN(C)/C=N/c1ncc(C(=O)c2ccc(Cl)cc2)s1 3.44%
CN(C)/C=N/c1ncc(C(=O)c2ccccc2)s1 7.32%
COc1ccc(CC(=O)NNC(=O)c2cc(Cl)ccc2OC)cc1 -0.57%
CC(Oc1ccccc1)C(=O)NC1C(=O)N2C1SC(C)(C)C2C(=O)O (centres undefined) 6.29%
COc1ccccc1Nc1ccc(Nc2ccccc2OC)nn1 -7.41%
Cc1nnc(Nc2ccc(Cl)cc2)s1 -3.99%
COc1ccccc1Nc1nc(C)cs1 0.84% and 0.19%
Cc1cccc(Nc2nc3ccccc3s2)c1C 0.63%
Cc1nc(CSc2nnc(Nc3cccc(C)c3C)s2)cs1 4.77%
Cc1nnc(Nc2ccccc2F)s1 8%
O=C1c2ccccc2C(=O)N1CSc1nnc(Nc2ccccc2F)s1 5.49%
Cc1ccc(Nc2nc3ccccc3o2)cc1F 1.08%
Cc1cc(C)n(C(=O)c2c([N+](=O)[O-])cnn2C)n1 -7.87%
O=C(Cc1ccc(F)cc1)Nc1cccc2cccnc12 5.65%
Cc1ccc(Sc2cnccc2C#N)cc1 -14.2%
COC(=O)c1cc(C(=O)OCC(=O)N(C)C2CCS(=O)(=O)C2)cc([N+](=O)[O-])c1 (centres undefined) -3.52%
CC1Sc2ccc(S(=O)(=O)N3CCC(C(=O)NCCc4ccccc4)CC3)cc2NC1=O (centres undefined) 6.85%
COc1cc(C2NC(=O)NC(c3ccccc3)=C2C(C)=O)c(Br)c(Br)c1O (centres undefined) 25.1%
CCOC(=O)c1cc(NC(=O)C2C3C=CC(O3)C2C(=O)O)cc(C(=O)OCC)c1 (centres undefined) 6.71%
CN1CCN(S(=O)(=O)c2ccc(Oc3cccc(C(F)(F)F)c3)nc2)CC1 9.66%
O=c1c(Br)c(N2CCCCC2)cnn1-c1ccccc1 3.03%
CCc1cc(=O)oc2cc(OCC(=O)NCCN3CCOCC3)c(Cl)cc12 0.13%
CCOC(=O)c1sc(Nc2ccc(OCC)cc2)nc1C -3.93%
Clc1ccccc1Nc1nnc(-c2ccncc2)s1 12.4%
O=C(c1ccccc1)c1cnc(Nc2ccccc2Cl)s1 8.39%
CCOc1ccc(Nc2nc3ccccc3c(=O)s2)cc1 4.2%
Cc1cc(=O)[nH]c(Nc2cccc(Cl)c2C)n1 3.14%
Cc1ccc(Nc2nc3ccccc3s2)c(C)c1 7.17%
Cc1c(Cl)cccc1Nc1ccccc1C(=O)O 3.44%
Cc1ccc(Nc2nc3c(s2)CCC3)c(C)c1 9.23%
N#CC1(Nc2ccc(S(N)(=O)=O)cc2)CCCC1 2.96%
Cc1ccc2c(C(=O)CN3CCCCC3)c(C)[nH]c2c1 3.73%
COC(=O)c1cc(C(=O)Nc2nnc(C3CC3)s2)cc([N+](=O)[O-])c1 11.3%
O=C(CSc1ccc(Br)cc1)NCC1(N2CCCCC2)CCCCC1 5.48%
CCC1(CC)NC(=O)N(CC(=O)OC(C)C(=O)Nc2ccccc2OC)C1=O (centres undefined) 1.87%
CCc1ccc(NC(=O)NCC2CCN(c3ccc(OC)cc3)C2)cc1 (centres undefined) 10.4%
COc1ccc(N2CCN(C(=S)Nc3cccc(C)c3)CC2)cc1 14.2%
COc1ccc(N2CCC(CNC(=O)Nc3ccc(C)c(C)c3)C2)cc1 (centres undefined) 36.2%
COc1ccc(C(=O)N2CCC(CCC(=O)Nc3cccc(C)c3)CC2)cc1 5.31%
COc1ccc(N2CCC(CNC(=O)Nc3ccc(Cl)cc3)C2)cc1 (centres undefined) 23.3%
COc1ccc(N2CCC(CNC(=S)Nc3c(C)cc(C)cc3C)C2)cc1 (centres undefined) 23.7%
CCOc1ccc(NC(=O)NCC2CCN(c3ccc(OC)cc3)C2)cc1 (centres undefined) 5.23%
CCc1cccc(C)c1NC(=S)NCC1CCN(c2ccc(OC)cc2)C1 (centres undefined) 26.6%
COCC(C)n1c(C)cc(C(=O)CN2c3cccc4cccc(c34)S2(=O)=O)c1C (centres undefined) 6.1%
O=C(CN(Cc1ccc(Br)cc1)S(=O)(=O)c1ccccc1)NCc1ccccn1 11.6%
C/C(=N\NC(=O)CSc1nc2ccccc2s1)c1cccnc1 2.25%
COc1cc(OC)c(NC(=O)CCNS(=O)(=O)c2ccc3c(c2)CC(C)N3C(C)=O)cc1Cl (centres undefined) -10.2%
COc1cc(/C=N/NC(=O)c2c(C)nc3ccc(Cl)cn23)cc(OC)c1OC 0.19%
COc1ccc(NC(=O)c2ccc(CN3CCc4ccccc4C3)cc2)cc1OC 4.51%
COc1ccc(C(=O)/C=C/c2ccc(O)cc2)c(O)c1CC=C(C)C 7.57%
COc1ccc(C(=O)/C=C/c2ccc(O)cc2)c(O)c1C/C=C(\C)CCC=C(C)C 1.5%
CCCOc1ccc(OCCN2CCCC(C)C2)cc1 (centres undefined) 20%
O=C(CSc1ncnc2sccc12)NCc1ccc2c(c1)OCO2 4.24%
Nc1cccc([N+](=O)[O-])c1 0.03%
O=[N+]([O-])c1cccc(S(=O)(=O)c2cccc([N+](=O)[O-])c2)c1 4.34%
